This is a sample that favours compounds with a hit; in the whole collection about 2.8% have one here.
PAFAH1B2 inh: blocks human PAF acetylhydrolase 1b catalytic subunit 2; P68402; recombinant PAFAH1B2, FP-rhodamine activity probe, fluorescence polarization; inhibition, % at 3.39 µM; 340,000 compounds, 1.2% hits; AID 492953;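 active means inhibition above the mean of all tested compounds plus 3 SD, cut at about 24% in these data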
Target sequence (P68402 whole entry, looked up): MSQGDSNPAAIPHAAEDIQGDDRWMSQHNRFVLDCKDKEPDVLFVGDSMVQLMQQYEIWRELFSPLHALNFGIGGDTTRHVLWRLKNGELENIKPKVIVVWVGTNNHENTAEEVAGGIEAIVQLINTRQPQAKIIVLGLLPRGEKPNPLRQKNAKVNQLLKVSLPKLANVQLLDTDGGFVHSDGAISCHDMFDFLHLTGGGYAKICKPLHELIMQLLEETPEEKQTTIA
PAFAH2 inh: PAFAH2 (human) inhibition | Q99487 | 340,000 compounds, 0.99% hits | recombinant PAFAH2, FP-rhodamine activity probe, fluorescence polarization | inhibition, % at 3.39 µM;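 active means inhibition above the mean over all tested compounds plus 3 SD, cut at about 30% in these data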;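 further: inhibitors block probe labeling of enzyme so polarization drops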
PAFAH1B3 inh: blocks human PAF acetylhydrolase 1B catalytic subunit 3; Q15102; recombinant PAFAH1B3, FP-rhodamine probe, fluorescence polarization; inhibition, % at 3.39 µM; 340,000 compounds, 0.28% hits; AID 492972;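 active means inhibition above the screen-wide average of all tested compounds plus 3 SD, cut at about 25% in these data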
Target sequence (Q15102 whole entry, looked up): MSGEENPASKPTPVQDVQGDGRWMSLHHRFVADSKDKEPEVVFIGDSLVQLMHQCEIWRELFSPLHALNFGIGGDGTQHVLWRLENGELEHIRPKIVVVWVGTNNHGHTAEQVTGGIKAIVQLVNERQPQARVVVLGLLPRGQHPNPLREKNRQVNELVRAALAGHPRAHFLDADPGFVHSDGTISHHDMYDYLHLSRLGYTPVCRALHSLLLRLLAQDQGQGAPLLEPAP
pPAFAH inh: pPAFAH (human) enzyme inhibition; recombinant pPAFAH, FP-rhodamine probe fluorescence polarization; inhibition, % at 3.39 µM; 330,000 compounds, 1.5% hits; AID 463082;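 active means inhibition above the mean inhibition across the screen plus 3 SD, cut at about 25% in these data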;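 further: inhibitors block binding of the rhodamine activity-based probe so polarization drops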
PME-1 primary: blocks human protein phosphatase methylesterase 1; Q9Y570; recombinant PME-1, FP-Rh probe fluorescence polarization; inhibition, % at 5.9 µM; 320,000 compounds, 0.53% hits;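 active means inhibition above the campaign mean of all compounds plus 3 SD, cut at about 26% in these data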;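 further: competitive labeling of PME-1 active site by serine hydrolase directed probe; inhibitors block probe labeling so polarization falls and inhibition rises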
Fam108B counter: Fam108B inhibition, counter-screen for RBBP9 inhibitors | inhibition, % at 9.51 µM | 300,000 compounds, 0.33% hits | recombinant Fam108B, FP-Rh probe fluorescence polarization | AID 1947;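 active means inhibition above the screen mean inhibition plus 3 SD, computed separately per campaign, cut at about 18% in these data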;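 further: inhibitors lower polarization as less probe binds the enzyme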
Fam108b inh conf: confirmation of mouse Fam108b serine hydrolase inhibitors; AID 1978; inhibition, % at 9.51 µM; shares compounds with Fam108B counter; recombinant Fam108b, FP-Rh probe fluorescence polarization; 930 compounds, 44% hits;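 active means inhibition above a limit from the primary screen, the mean over all compounds plus 3 SD, cut at about 19% in these data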;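 further: inhibitors free the probe so polarization falls as inhibition rises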
Fam108b ABPP HTS: mouse ABHD17B inhibition. shares compounds with Fam108B counter. recombinant Fam108b, gel-based ABPP, fluorophosphonate probe. inhibition, % at 20 µM. 260 compounds, 44% hits. AID 588649; in the data active means inhibition above about 40%
pPAFAH confirm: confirmation of human plasma PAF acetylhydrolase (pPAFAH) inhibitors. shares compounds with pPAFAH inh. recombinant pPAFAH, FP-Rh probe fluorescence polarization. inhibition, % at 3.39 µM. 2,300 compounds, 72% hits;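 active means mean inhibition of the triplicate above the hit cutoff set for the earlier primary screen, cut at about 25% in these data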
PAFAH2 confirm: PAFAH2 (human) inhibition, confirmed; inhibition, % at 3.39 µM; recombinant PAFAH2, FP-rhodamine activity probe, fluorescence polarization; AID 493030; shares compounds with PAFAH2 inh; 2,300 compounds, 65% hits;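 active means mean inhibition over three repeats above a set limit taken from the earlier primary screen, cut at about 30% in these data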;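 further: inhibitor blocks binding of rhodamine activity probe so polarization falls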
PAFAH1B3 confirm: PAFAH1B3 (human) inhibition, confirmed; shares compounds with PAFAH1B3 inh; recombinant PAFAH1B3, FP-Rh activity-based probe, fluorescence polarization; inhibition, % at 3.39 µM; 390 compounds, 30% hits; AID 493032;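 active means average inhibition over triplicate runs above the hit cutoff set in the earlier primary screen, cut at about 25% in these data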
Numbers stand for hits; n = inactive; x = no result given.

SMILES | PAFAH1B2 inh | PAFAH2 inh | PAFAH1B3 inh | pPAFAH inh | PME-1 primary | Fam108B counter | Fam108b inh conf | others
Cc1[nH]n(-c2ccccc2)c(=O)c1N=Nc1c(O)cc(S(=O)(=O)N(C)C)c2ccccc12 | n | n | 27.4 | n | 53.9 | 75.0 | 88.8 | Fam108b ABPP HTS=n;PAFAH1B3 confirm=n
O=C(NC1=C(Nc2ccc(Cl)cc2)C(=O)c2ccccc2C1=O)c1ccccc1 | n | n | n | n | n | n | x
N#Cc1c(SCC(=O)Nc2nncs2)sc2c(O)cc(=O)[nH]c12 | n | 36.8 | 35.5 | 49.5 | n | 32.4 | n | pPAFAH confirm=n
COC1=CC(=O)C(O)=C(CCCCCCC/C=C/CCCCCCCC2=C(O)C(=O)C=C(OC)C2=O)C1=O | 94 | 101 | 41 | 95 | n | 47 | 52 | pPAFAH confirm=95
CCN(CC)c1ccc(/C=N/NC(=O)c2ccc3nc[nH]c3c2)c(O)c1 | n | n | 26.5 | n | n | 22.4 | n | PAFAH1B3 confirm=n
O=[N+]([O-])c1ccc(N/N=C/c2cccc(O)c2O)cc1 | n | n | 31 | 60 | 33 | 19 | 93 | pPAFAH confirm=56
CCC(=O)OC1(C(C)=O)CCC2C3CCC4=CC(=O)CCC4(C)C3CCC21C (configuration not stated) | n | n | n | x | x | x | x
CCCCN(C(=O)CN1C(=O)C2CCCCC2C1=O)c1c(N)n(CCC)c(=O)[nH]c1=O (configuration not stated) | n | n | n | n | n | n | x
O=C(/C=C/c1ccc(S(=O)(=O)N2CCOCC2)cc1)N1CCCCC1 | n | n | n | x | x | x | x
Cc1c(Cl)cccc1NS(=O)(=O)c1ccc2c(c1)C1C=CCC1C(c1ccc(C(=O)O)cc1)N2 (configuration not stated) | 29.7 | 59.5 | 36.8 | 91.8 | n | 34.4 | 33.3 | Fam108b ABPP HTS=n;pPAFAH confirm=88.5
Cn1c(O)c(/C=N/NC(=O)c2cc3ccccc3cc2O)c2ccccc21 | 37 | n | 37 | 62 | 70 | 36 | 31 | pPAFAH confirm=49
O=C1C(Cl)=C(Nc2ccc3cn[nH]c3c2)C(=O)c2ccccc21 | n | n | 38.2 | n | 29.0 | 20.1 | 31.3 | Fam108b ABPP HTS=70.0;PAFAH1B3 confirm=27.3
COC(=O)c1ccccc1NC1=C/C(=N\S(=O)(=O)c2cccs2)c2ccccc2C1=O | n | n | 55.0 | n | n | 20.2 | n | PAFAH1B3 confirm=51.6
c1ccc(-c2csc3ncnc(NCCN4CCOCC4)c23)cc1 | n | n | n | n | n | n | x
O=C(NCc1ccco1)c1cccc(Nc2nc3ccc(Br)cc3[nH]2)c1 | n | n | 32.0 | n | n | 25.4 | n | PAFAH1B3 confirm=n
O=[N+]([O-])c1ccc(NN=Cc2cccc3ccccc23)nc1 | n | n | n | x | x | x | x
CCSC1=NSC2=NC(=O)/C(=C\c3coc4ccccc4c3=O)C(=N)N12 | n | 32.6 | n | n | n | 43.5 | 46.7 | Fam108b ABPP HTS=n;PAFAH2 confirm=n
Cc1ccc(C(C)C)c(OCc2ccc(C(=O)N/N=C/c3ccc(O)cc3O)cc2)c1 | n | n | 41.9 | n | 35.4 | 28.1 | n | PAFAH1B3 confirm=25.9
O=c1cc(-c2ccc(O)c(-c3c(O)cc(O)c4c(=O)cc(-c5ccc(O)cc5)oc34)c2)oc2cc(O)cc(O)c12 | 36.2 | 37.5 | 54.2 | 62.4 | n | 44.1 | 41.3 | Fam108b ABPP HTS=75.0;pPAFAH confirm=70.6
CCOc1cc(/C=N/n2cnnc2)ccc1OCC(=O)Nc1ccccc1OC | n | n | n | n | n | n | x
CCc1ccccc1NC(=O)COc1ccc(N2CC(C(N)=O)CC2=O)cc1 (configuration not stated) | n | n | n | n | n | n | x
Cc1ccc(-c2ccc(/C=C3\C(=O)ON=C3c3ccccc3)o2)c([N+](=O)[O-])c1 | n | 31.7 | n | n | n | 21.8 | n | PAFAH2 confirm=n
CCCCc1ccc(NC(=S)N2CCN(C(=O)c3ccco3)CC2)cc1 | n | n | n | x | x | x | x
COc1cccc(-n2c(SCc3cc(=O)oc4cc(O)c(O)cc34)nc3ccccc3c2=O)c1 | n | 63.6 | n | 94.4 | n | 26.0 | 46.4 | Fam108b ABPP HTS=85.0;pPAFAH confirm=92.2;PAFAH2 confirm=54.4
COc1cccc(Cn2cc(C)cc(NC(=O)NCc3ccccc3)c2=O)c1 | n | n | n | n | n | n | x
SMILES | PAFAH1B2 inh | PAFAH2 inh | PAFAH1B3 inh | pPAFAH inh | PME-1 primary | Fam108B counter | Fam108b inh conf | others
CN(C)/C=C1\Oc2ccc3ccccc3c2C1=O | n | n | n | n | n | n | x
CN(C)S(=O)(=O)c1cccc(NC(=O)COC(=O)CCOc2ccccc2)c1 | n | n | n | n | n | n | x
CCC1CCC/C1=N\NC(=O)c1ccccc1Cl (configuration not stated) | x | x | x | n | n | n | x
Oc1ccc(Cl)cc1CNc1cccc2cccnc12 | n | n | 28.3 | n | n | 20.8 | n | PAFAH1B3 confirm=n
O=C(O)c1ccc(N/N=C/c2ccc(-c3ccc(Cl)cc3Cl)o2)cc1 | n | n | n | 51 | 64 | 28 | 23 | pPAFAH confirm=47
COc1ccc(C2CC(c3ccccc3)=NN2c2ccc(C(N)=O)cc2)cc1 (configuration not stated) | n | n | n | n | n | n | x
CC(=O)c1c2c3c(cccc3n(C)c1=O)C(=O)c1ccccc1-2 | x | x | x | n | n | n | x
CC(=O)c1ccc(NC(=O)Nc2ccc(NS(=O)(=O)c3ccc(C)cc3)cc2)cc1 | n | n | n | n | n | n | x
O=c1c(Cc2ccc(Cl)cc2)c(O)ccn1Cc1cccc(Cl)c1 | n | n | n | n | n | n | x
O=C(CSc1ccc(F)cc1)Nc1cccc(S(=O)(=O)N2CCOCC2)c1 | n | n | n | n | x | x | x
Cc1ccc(NS(=O)(=O)c2ccc(C(=O)N3CCN(S(=O)(=O)c4ccccc4)CC3)cc2)cc1 | n | n | n | n | n | n | x
Cn1c(=O)c2nc(SCc3ccccc3)n(C)c2n(C)c1=O | n | n | n | x | x | x | x
O=c1c2cc(NC(=S)N3CCCCC3)ccc2nc2n1CCCCC2 | n | n | n | n | n | n | x
O=C(Nc1ccc(Oc2ccc(NC(=O)Nc3ccccc3Cl)cc2)cc1)Nc1ccccc1Cl | n | 55.2 | n | n | n | 58.0 | 58.7 | Fam108b ABPP HTS=n;PAFAH2 confirm=n
COc1ccc(NS(=O)(=O)c2ccc3c(c2)[C@H]2C=CC[C@H]2[C@@H](c2ccc(C(=O)O)cc2)N3)cc1 | 30.7 | 68.1 | 45.9 | 73.5 | n | 35.3 | 33.3 | Fam108b ABPP HTS=n;pPAFAH confirm=66.1
CC(C)N(C(=O)COC(=O)c1cccc(S(=O)(=O)N2CC3(C)CC2CC(C)(C)C3)c1)C(C)C (configuration not stated) | n | n | n | x | x | x | x
O=c1oc(-c2ccccc2NS(=O)(=O)c2ccccc2)nc2ccccc12 | n | 77.3 | n | n | n | 20.9 | n | PAFAH2 confirm=67.2
CCOc1cccc(/C=C/c2ccc3cccc(O)c3n2)c1OC | n | n | n | n | n | n | x

Screening results: PubChem BioAssay, The Scripps Research Institute Molecular Screening Center
